Records with an inconclusive call do not appear. Values without a mark were called inactive. The source made the active and inactive calls. The call rests on the fitted dose curve.
Experiment: Primary qHTS for inhibitors of SARS-S pseudo-typed particle cell entry (AID 1479145); further: nearly all actives have a fitted effect of over 45% in size; further: potency means the concentration at half of the fitted maximal effect
Details: SARS-S pseudotyped particle cell entry, luciferase reporter; series mostly up to 57.1 µM; activity change, negative = inhibition: at the top concentration
On the % scale 0 is the no-effect control and ±100 the full control effect.

Q: For `CNC(=O)c1cnn(-c2nc(N)c3ncn([C@@H]4O[C@H](CO)[C@@H](O)[C@H]4O)c3n2)c1`, which “activity change, negative = inhibition” value is on record?
A: -18.5%

Q: With `OC[C@H]1O[C@@H](O[C@@H]2[C@@H](CO)O[C@](O)(CO)[C@H]2O)[C@H](O)[C@@H](O)[C@H]1O` as the molecule, how does the “outcome” value read?
A: inactive

Q: Which “activity change, negative = inhibition” value does the source give for `Cc1cccc(N(C)C(=S)Oc2ccc3c(c2)C2CCC3C2)c1` (stereo unspecified) here?
A: 2.53%

Q: For `CCO[C@@H]1O[C@H](C(COCc2ccccc2)OCc2ccccc2)[C@H](OCc2ccccc2)[C@H]1O` (stereo partly specified), which “activity change, negative = inhibition” value is on record?
A: -25.8%

Q: With `CCC(=O)c1ccc(O)cc1` as the molecule, how does the “outcome” value read?
A: inactive

Q: For `C[C@H]1C[C@H]2[C@@H]3CCC4=CC(=O)C=C[C@]4(C)[C@@]3(Cl)[C@@H](O)C[C@]2(C)[C@@]1(O)C(=O)CO`, which “outcome” value is on record?
A: inactive

Q: Which “activity change, negative = inhibition” value does the source give for `CN1[C@@H]2CC[C@H]1CC(NC(=O)n1c(=O)[nH]c3ccccc31)C2` (stereo partly specified) here?
A: -18.9%

Q: Which “activity change, negative = inhibition” value does the source give for `CC(=O)OCC1=C(C(=O)O)N2C(=O)[C@@H](NC(=O)CSc3ccncc3)[C@H]2SC1` here?
A: 1.92%

Q: With `CC(=O)CCC(=O)O` as the molecule, how does the “activity change, negative = inhibition” value read?
A: -20.6%

Q: With `CN(C)C(=O)Oc1cccc([N+](C)(C)C)c1` as the molecule, how does the “activity change, negative = inhibition” value read?
A: -4.08%

Q: Which “outcome” value does the source give for `C#C[C@]1(OC(C)=O)CC[C@H]2[C@@H]3CCC4=C/C(=N/O)CC[C@@H]4[C@H]3CC[C@@]21CC` here?
A: inactive

Q: For `Cc1cccc(C)c1NC(=O)C(C)N` (stereo unspecified), which “activity change, negative = inhibition” value is on record?
A: -17%

Q: With `CC(=O)/C=C/C=C1/C2CCC(C2)C1(C)C` (stereo unspecified) as the molecule, how does the “outcome” value read?
A: inactive

Q: With `CN(C)CCn1nnnc1SCC1=C(C(=O)O)N2C(=O)[C@@H](NC(=O)Cc3csc(N)n3)[C@H]2SC1` as the molecule, how does the “activity change, negative = inhibition” value read?
A: -5.44%

Q: Which “outcome” value does the source give for `CCOC(=O)c1cccc(N)c1` here?
A: inactive

Q: For `O=C1C(CCS(=O)c2ccccc2)C(=O)N(c2ccccc2)N1c1ccccc1` (stereo unspecified), which “outcome” value is on record?
A: inactive

Q: For `O=C(O)C(=O)Nc1cccc(-c2nn[nH]n2)c1`, which “activity change, negative = inhibition” value is on record?
A: -23%

Q: Which “outcome” value does the source give for `CC(=C(CCOC(=O)C(C)C)SSC(CCOC(=O)C(C)C)=C(C)N(C=O)Cc1cnc(C)nc1N)N(C=O)Cc1cnc(C)nc1N` here?
A: inactive

Q: Which “activity change, negative = inhibition” value does the source give for `O=C1c2cccc(O)c2C(=O)c2c(O)cccc21` here?
A: -8.71%

Q: For `Cc1nnc(C(=O)NC(C)(C)c2nc(C(=O)NCc3ccc(F)cc3)c(O)c(=O)n2C)o1`, which “activity change, negative = inhibition” value is on record?
A: -93.8%

Q: Which “outcome” value does the source give for `O=C(CCCN1CCN(c2ccccn2)CC1)c1ccc(F)cc1` here?
A: inactive

Q: For `CCCc1ncc(C[n+]2ccccc2C)c(N)n1`, which “activity change, negative = inhibition” value is on record?
A: -3.12%

Q: Which “outcome” value does the source give for `CC1(C)[C@@H]2CC[C@@]1(C)C(=O)C2` here?
A: inactive

Q: With `CCC(=O)O[C@]1(C(=O)SCF)[C@H](C)C[C@H]2[C@@H]3C[C@H](F)C4=CC(=O)C=C[C@]4(C)[C@@]3(F)[C@@H](O)C[C@@]21C` as the molecule, how does the “outcome” value read?
A: inactive

Q: With `C[C@@H]1C[C@H]2[C@@H]3CCC4=CC(=O)C=C[C@]4(C)[C@@]3(F)[C@@H](O)C[C@]2(C)[C@H]1C(=O)CO` as the molecule, how does the “activity change, negative = inhibition” value read?
A: 1.38%

Q: For `Cc1[nH]c(=O)c(C#N)cc1-c1ccc2nccn2c1`, which “outcome” value is on record?
A: inactive

Q: Which “activity change, negative = inhibition” value does the source give for `CC1(C)S[C@@H]2[C@H](N=CN3CCCCCC3)C(=O)N2[C@H]1C(=O)O` here?
A: -22.3%

Q: Which “outcome” value does the source give for `CCN1CCN(c2cc(-c3ccc(F)cc3)c3c(n2)CCCCCC3)CC1` here?
A: inactive [at 26.4 µM]

Q: With `CC[N+](CC)(CC)CCOC(=O)C(C1CCCC1)C1CCCC1` as the molecule, how does the “activity change, negative = inhibition” value read?
A: -24.2%

Q: With `Cc1c(C)c2c(c(C)c1OC(=O)CCC(=O)OCCO)CC[C@@](C)(CCC[C@H](C)CCC[C@H](C)CCCC(C)C)O2` as the molecule, how does the “activity change, negative = inhibition” value read?
A: -0.611%

Q: Which “activity change, negative = inhibition” value does the source give for `Cc1c(C(=O)NN2CCCCC2)nn(-c2ccc(Cl)cc2Cl)c1-c1ccc(Cl)cc1` here?
A: -19.3%

Q: Which “outcome” value does the source give for `CC(O)COc1ccccc1` (stereo unspecified) here?
A: inactive

Q: Which Potency does the source give for `Oc1c(Cl)cc(Cl)c(Cl)c1Cc1c(O)c(Cl)cc(Cl)c1Cl` here?
A: 2.82 µM (active)

Q: With `COc1nc(C)nc(Cl)c1NC1=NCCN1` as the molecule, how does the “activity change, negative = inhibition” value read?
A: -5.64%

Q: Which “activity change, negative = inhibition” value does the source give for `CN1CCCN=C1/C=C/c1cccs1` here?
A: -15.3%

Q: Which “activity change, negative = inhibition” value does the source give for `CCCCN(CCN(CCCC)C(=O)N1CCOCC1)C(=O)N1CCOCC1` here?
A: -12.3%

Q: With `O=C(O)CCc1nc(-c2ccccc2)c(-c2ccccc2)o1` as the molecule, how does the “activity change, negative = inhibition” value read?
A: -3.33%

Q: Which “activity change, negative = inhibition” value does the source give for `CC(=O)N[C@H]1[C@H]([C@H](O)[C@H](O)CO)OC(C(=O)O)=C[C@@H]1N=C(N)N` here?
A: -20.6%

Experiment: Primary qHTS for Huh7 cytotoxicity: counterscreen for inhibitors of MERS-S pseudotyped particle cell entry (AID 1479147)
Details: cell viability read-out; series mostly up to 57.1 µM; activity change, negative = cytotoxicity: at the top concentration

Q: For `CNC(=O)c1cnn(-c2nc(N)c3ncn([C@@H]4O[C@H](CO)[C@@H](O)[C@H]4O)c3n2)c1`, which “activity change, negative = cytotoxicity” value is on record?
A: -1.37%

Q: For `OC[C@H]1O[C@@H](O[C@@H]2[C@@H](CO)O[C@](O)(CO)[C@H]2O)[C@H](O)[C@@H](O)[C@H]1O`, which “outcome” value is on record?
A: inactive

Q: With `Cc1cccc(N(C)C(=S)Oc2ccc3c(c2)C2CCC3C2)c1` (stereo unspecified) as the molecule, how does the “outcome” value read?
A: inactive

Q: Which “outcome” value does the source give for `CCO[C@@H]1O[C@H](C(COCc2ccccc2)OCc2ccccc2)[C@H](OCc2ccccc2)[C@H]1O` (stereo partly specified) here?
A: inactive

Q: For `CCC(=O)c1ccc(O)cc1`, which “outcome” value is on record?
A: inactive

Q: Which “activity change, negative = cytotoxicity” value does the source give for `C[C@H]1C[C@H]2[C@@H]3CCC4=CC(=O)C=C[C@]4(C)[C@@]3(Cl)[C@@H](O)C[C@]2(C)[C@@]1(O)C(=O)CO` here?
A: -18.5%

Q: For `CN1[C@@H]2CC[C@H]1CC(NC(=O)n1c(=O)[nH]c3ccccc31)C2` (stereo partly specified), which “outcome” value is on record?
A: inactive

Q: For `CC(=O)OCC1=C(C(=O)O)N2C(=O)[C@@H](NC(=O)CSc3ccncc3)[C@H]2SC1`, which “outcome” value is on record?
A: inactive

Q: Which “outcome” value does the source give for `CC(=O)CCC(=O)O` here?
A: inactive

Q: With `CN(C)C(=O)Oc1cccc([N+](C)(C)C)c1` as the molecule, how does the “outcome” value read?
A: inactive

Q: Which “outcome” value does the source give for `C#C[C@]1(OC(C)=O)CC[C@H]2[C@@H]3CCC4=C/C(=N/O)CC[C@@H]4[C@H]3CC[C@@]21CC` here?
A: inactive

Q: Which “outcome” value does the source give for `Cc1cccc(C)c1NC(=O)C(C)N` (stereo unspecified) here?
A: inactive

Q: For `CC(=O)/C=C/C=C1/C2CCC(C2)C1(C)C` (stereo unspecified), which “outcome” value is on record?
A: inactive

Q: For `CN(C)CCn1nnnc1SCC1=C(C(=O)O)N2C(=O)[C@@H](NC(=O)Cc3csc(N)n3)[C@H]2SC1`, which “activity change, negative = cytotoxicity” value is on record?
A: -5.46%

Q: Which “outcome” value does the source give for `CCOC(=O)c1cccc(N)c1` here?
A: inactive

Q: With `O=C1C(CCS(=O)c2ccccc2)C(=O)N(c2ccccc2)N1c1ccccc1` (stereo unspecified) as the molecule, how does the “outcome” value read?
A: inactive

Q: For `O=C(O)C(=O)Nc1cccc(-c2nn[nH]n2)c1`, which “activity change, negative = cytotoxicity” value is on record?
A: -3.11%

Q: Which “outcome” value does the source give for `CC(=C(CCOC(=O)C(C)C)SSC(CCOC(=O)C(C)C)=C(C)N(C=O)Cc1cnc(C)nc1N)N(C=O)Cc1cnc(C)nc1N` here?
A: inactive

Q: For `O=C1c2cccc(O)c2C(=O)c2c(O)cccc21`, which “activity change, negative = cytotoxicity” value is on record?
A: -23.7%

Q: Which “outcome” value does the source give for `Cc1nnc(C(=O)NC(C)(C)c2nc(C(=O)NCc3ccc(F)cc3)c(O)c(=O)n2C)o1` here?
A: inactive

Q: Which “activity change, negative = cytotoxicity” value does the source give for `O=C(CCCN1CCN(c2ccccn2)CC1)c1ccc(F)cc1` here?
A: -0.824%

Q: For `CCCc1ncc(C[n+]2ccccc2C)c(N)n1`, which “activity change, negative = cytotoxicity” value is on record?
A: 3.26%

Q: Which “activity change, negative = cytotoxicity” value does the source give for `CC1(C)[C@@H]2CC[C@@]1(C)C(=O)C2` here?
A: -14.9%

Q: Which “outcome” value does the source give for `CCC(=O)O[C@]1(C(=O)SCF)[C@H](C)C[C@H]2[C@@H]3C[C@H](F)C4=CC(=O)C=C[C@]4(C)[C@@]3(F)[C@@H](O)C[C@@]21C` here?
A: inactive

Q: For `C[C@@H]1C[C@H]2[C@@H]3CCC4=CC(=O)C=C[C@]4(C)[C@@]3(F)[C@@H](O)C[C@]2(C)[C@H]1C(=O)CO`, which “outcome” value is on record?
A: inactive

Q: Which “outcome” value does the source give for `Cc1[nH]c(=O)c(C#N)cc1-c1ccc2nccn2c1` here?
A: inactive

Q: For `CC1(C)S[C@@H]2[C@H](N=CN3CCCCCC3)C(=O)N2[C@H]1C(=O)O`, which “activity change, negative = cytotoxicity” value is on record?
A: 3.79%

Q: For `CCN1CCN(c2cc(-c3ccc(F)cc3)c3c(n2)CCCCCC3)CC1`, which “activity change, negative = cytotoxicity” value is on record?
A: 2.84% [at 26.4 µM]

Q: With `CC[N+](CC)(CC)CCOC(=O)C(C1CCCC1)C1CCCC1` as the molecule, how does the “activity change, negative = cytotoxicity” value read?
A: -2.5%

Q: For `Cc1c(C)c2c(c(C)c1OC(=O)CCC(=O)OCCO)CC[C@@](C)(CCC[C@H](C)CCC[C@H](C)CCCC(C)C)O2`, which “outcome” value is on record?
A: inactive

Q: Which “activity change, negative = cytotoxicity” value does the source give for `Cc1c(C(=O)NN2CCCCC2)nn(-c2ccc(Cl)cc2Cl)c1-c1ccc(Cl)cc1` here?
A: 3.71%

Q: With `CC(O)COc1ccccc1` (stereo unspecified) as the molecule, how does the “outcome” value read?
A: inactive

Q: For `Oc1c(Cl)cc(Cl)c(Cl)c1Cc1c(O)c(Cl)cc(Cl)c1Cl`, which “activity change, negative = cytotoxicity” value is on record?
A: -25.3%

Q: Which “activity change, negative = cytotoxicity” value does the source give for `COc1nc(C)nc(Cl)c1NC1=NCCN1` here?
A: 3.53%

Q: With `CN1CCCN=C1/C=C/c1cccs1` as the molecule, how does the “activity change, negative = cytotoxicity” value read?
A: 1.71%

Q: For `CCCCN(CCN(CCCC)C(=O)N1CCOCC1)C(=O)N1CCOCC1`, which “outcome” value is on record?
A: inactive

Q: For `O=C(O)CCc1nc(-c2ccccc2)c(-c2ccccc2)o1`, which “outcome” value is on record?
A: inactive

Q: Which “outcome” value does the source give for `CC(=O)N[C@H]1[C@H]([C@H](O)[C@H](O)CO)OC(C(=O)O)=C[C@@H]1N=C(N)N` here?
A: inactive

Reference: PubChem BioAssay (NCATS)
